From PubChem BioAssay (NCI)
The panel holds about 83,000 compounds, 20% with a hit somewhere; the sample as a whole holds those more often.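 Single-dose data. Exposure time 48 hours. Values below 10 considered active.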 A number with no mark means an inactive call. Activity calls are given as the source filed them.

Experiments:
Test in all cases: NCI-60 one-dose screen, 48 h (100 = growth as untreated, 0 = no growth, -100 = all killed)
Conditions in all cases: 10 µM unless noted
NCI-H23 lung = system: NCI-H23 lung
NCI-H226 lung = system: NCI-H226 lung
NCI-H322M lung = system: NCI-H322M lung
HOP-62 NSCLC = system: HOP-62 NSCLC
NCI-H460 lung = system: NCI-H460 lung
HOP-92 NSCLC = system: HOP-92 NSCLC
NCI-H522 lung = system: NCI-H522 lung
A549/ATCC NSCLC = system: A549/ATCC NSCLC
786-0 renal = system: 786-0 renal
COLO 205 colon = system: COLO 205 colon
DU-145 prostate = system: DU-145 prostate
K-562 leukemia = system: K-562 leukemia
MALME-3M melanoma = system: MALME-3M melanoma
MDA-MB-231 breast = system: MDA-MB-231 breast
RXF 393 renal = system: RXF 393 renal
SF-268 CNS = system: SF-268 CNS
SF-295 CNS = system: SF-295 CNS
SF-539 CNS = system: SF-539 CNS
UACC-257 melanoma = system: UACC-257 melanoma
M14 melanoma = system: M14 melanoma

Question: Which results are given for `CCCOc1ccc(/C=N/Nc2cc(C)nc3ccc(Br)cc23)cc1`?
Answer: growth (NCI-H23 lung): 86.9%; growth (NCI-H226 lung): 93.3%; growth (NCI-H322M lung): 94.5%; growth (HOP-62 NSCLC): 92.7%; growth (NCI-H460 lung): 70.5%; growth (HOP-92 NSCLC): 67.9%; growth (NCI-H522 lung): 101%; growth (A549/ATCC NSCLC): 94.6%; growth (786-0 renal): 100%; growth (COLO 205 colon): 44.8%; growth (DU-145 prostate): 86.8%; growth (K-562 leukemia): 11.5%; growth (MALME-3M melanoma): 112%; growth (MDA-MB-231 breast): 92.9%; growth (RXF 393 renal): 83.4%; growth (SF-268 CNS): 102%; growth (SF-295 CNS): 81%; growth (SF-539 CNS): 83.9%; growth (UACC-257 melanoma): 98.7%; growth (M14 melanoma): 80.3%

Question: How did the growth (NCI-H23 lung) turn out when `c1ccc2c(-c3c[nH]c4ccccc34)c3c(cc2c1)[nH]c1ccccc13` was run?
Answer: 69.9%

Question: What about the growth (NCI-H226 lung) of the same compound?
Answer: 86.2%

Question: What about the growth (NCI-H322M lung) of the same compound?
Answer: 83.7%

Question: And the growth (HOP-62 NSCLC)?
Answer: 60.4%

Question: And the growth (NCI-H460 lung)?
Answer: 68.9%

Question: What about the growth (HOP-92 NSCLC) of the same compound?
Answer: 83.3%

Question: What about the growth (NCI-H522 lung) of the same compound?
Answer: 51.7%

Question: And the growth (A549/ATCC NSCLC)?
Answer: 62%

Question: And the growth (786-0 renal)?
Answer: 51.9%

Question: And the growth (COLO 205 colon)?
Answer: 83.3%

Question: And the growth (DU-145 prostate)?
Answer: 93.7%

Question: What about the growth (K-562 leukemia) of the same compound?
Answer: 25.1%

Question: And the growth (MALME-3M melanoma)?
Answer: 78.9%

Question: And the growth (MDA-MB-231 breast)?
Answer: 71.6%

Question: What about the growth (RXF 393 renal) of the same compound?
Answer: 33.5%

Question: And the growth (SF-268 CNS)?
Answer: 66.7%

Question: What about the growth (SF-295 CNS) of the same compound?
Answer: 85.4%

Question: What about the growth (SF-539 CNS) of the same compound?
Answer: 59%

Question: What about the growth (UACC-257 melanoma) of the same compound?
Answer: 77.6%

Question: What about the growth (M14 melanoma) of the same compound?
Answer: 39.2%

Question: Which results are given for `CCOc1cccc(-c2nc(N)nc(Nc3ccccc3SSc3ccccc3Nc3nc(N)nc(-c4cccc(OCC)c4)n3)n2)c1`?
Answer: growth (NCI-H23 lung): 43.8%; growth (NCI-H226 lung): 68%; growth (NCI-H322M lung): 85.1%; growth (HOP-62 NSCLC): -0.309% (active); growth (NCI-H460 lung): 35.6%; growth (HOP-92 NSCLC): 97.2%; growth (NCI-H522 lung): 90.8%; growth (A549/ATCC NSCLC): -10.8% (active); growth (786-0 renal): 84.9%; growth (COLO 205 colon): 109%; growth (DU-145 prostate): 83.9%; growth (K-562 leukemia): 68.9%; growth (MALME-3M melanoma): 97%; growth (MDA-MB-231 breast): 51.7%; growth (RXF 393 renal): 92.4%; growth (SF-268 CNS): 25.1%; growth (SF-295 CNS): 5.56% (active); growth (SF-539 CNS): 93.2%; growth (UACC-257 melanoma): 118%; growth (M14 melanoma): 69.4%

Question: Which results are given for `Nc1n[nH]c2cccc(C#Cc3cccc(C(=O)Nc4cccc(C(F)(F)F)c4)c3)c12`?
Answer: growth (NCI-H23 lung): 54%; growth (NCI-H226 lung): 63.2%; growth (NCI-H322M lung): 86.4%; growth (HOP-62 NSCLC): 67.7%; growth (NCI-H460 lung): 74.7%; growth (HOP-92 NSCLC): 58.6%; growth (NCI-H522 lung): 60.9%; growth (A549/ATCC NSCLC): 77.8%; growth (786-0 renal): 90.6%; growth (COLO 205 colon): 49.8%; growth (DU-145 prostate): 74.9%; growth (K-562 leukemia): 8.36% (active); growth (MALME-3M melanoma): 10.4%; growth (MDA-MB-231 breast): 53.6%; growth (RXF 393 renal): 65.9%; growth (SF-268 CNS): 56.4%; growth (SF-295 CNS): 81.6%; growth (SF-539 CNS): 39%; growth (UACC-257 melanoma): 73.2%; growth (M14 melanoma): 39.2%

Question: With `Cc1nc(N)nc(N[C@@H](C)c2nc3cccc(NCc4ccc(C(=O)NO)cc4)c3c(=O)n2-c2ccccc2)n1` as the compound, how does the growth (NCI-H23 lung) read?
Answer: 63.9%

Question: And the growth (NCI-H226 lung)?
Answer: 81%

Question: What about the growth (NCI-H322M lung) of the same compound?
Answer: 80.1%

Question: What about the growth (HOP-62 NSCLC) of the same compound?
Answer: 75.1%

Question: And the growth (NCI-H460 lung)?
Answer: 76.3%

Question: What about the growth (HOP-92 NSCLC) of the same compound?
Answer: 50.1%

Question: What about the growth (NCI-H522 lung) of the same compound?
Answer: 35.3%

Question: What about the growth (A549/ATCC NSCLC) of the same compound?
Answer: 90.5%

Question: What about the growth (786-0 renal) of the same compound?
Answer: 93.9%

Question: What about the growth (COLO 205 colon) of the same compound?
Answer: 47.3%

Question: What about the growth (DU-145 prostate) of the same compound?
Answer: 86.9%

Question: What about the growth (K-562 leukemia) of the same compound?
Answer: 47.8%

Question: And the growth (MALME-3M melanoma)?
Answer: 37.7%

Question: And the growth (MDA-MB-231 breast)?
Answer: 81%

Question: And the growth (RXF 393 renal)?
Answer: 65%

Question: And the growth (SF-268 CNS)?
Answer: 87.1%

Question: And the growth (SF-295 CNS)?
Answer: 104%

Question: And the growth (SF-539 CNS)?
Answer: 75.9%

Question: What about the growth (UACC-257 melanoma) of the same compound?
Answer: 58.3%

Question: What about the growth (M14 melanoma) of the same compound?
Answer: 73.7%

Question: With `COc1cc(NC(C)CCCNC(=O)CCC(=O)NCCCNCCCCCCCCNCCCNC(=O)CCC(=O)NCCCC(C)Nc2cc(OC)cc3cccnc23)c2ncccc2c1` (stereo not given) as the compound, how does the growth (NCI-H23 lung) read?
Answer: 54.4%

Question: And the growth (NCI-H226 lung)?
Answer: 44.5%

Question: What about the growth (NCI-H322M lung) of the same compound?
Answer: 32.9%

Question: What about the growth (HOP-62 NSCLC) of the same compound?
Answer: 85.2%

Question: And the growth (NCI-H460 lung)?
Answer: 87.4%

Question: And the growth (HOP-92 NSCLC)?
Answer: 54.2%

Question: What about the growth (NCI-H522 lung) of the same compound?
Answer: 47.3%

Question: And the growth (A549/ATCC NSCLC)?
Answer: 63%

Question: And the growth (786-0 renal)?
Answer: 92.6%

Question: What about the growth (COLO 205 colon) of the same compound?
Answer: 14.7%

Question: And the growth (DU-145 prostate)?
Answer: 66.7%

Question: What about the growth (K-562 leukemia) of the same compound?
Answer: 45.1%

Question: And the growth (MALME-3M melanoma)?
Answer: 40.2%

Question: And the growth (MDA-MB-231 breast)?
Answer: 44%

Question: And the growth (RXF 393 renal)?
Answer: 67.9%

Question: And the growth (SF-268 CNS)?
Answer: 52.2%

Question: And the growth (SF-295 CNS)?
Answer: 85.5%

Question: What about the growth (SF-539 CNS) of the same compound?
Answer: 69%

Question: What about the growth (UACC-257 melanoma) of the same compound?
Answer: 36.3%

Question: And the growth (M14 melanoma)?
Answer: 84.4%

Question: Which growth (NCI-H23 lung) does the source give for `Cc1cnc(C(=O)Nc2nc3ccc(S(=O)(=O)Nc4ccc(C5(C(F)(F)F)CC5)cc4)cc3[nH]2)cn1` here?
Answer: 33.9%

Question: What about the growth (NCI-H226 lung) of the same compound?
Answer: 13.2%

Question: What about the growth (NCI-H322M lung) of the same compound?
Answer: 33.9%

Question: And the growth (HOP-62 NSCLC)?
Answer: 21.1%

Question: What about the growth (NCI-H460 lung) of the same compound?
Answer: 0.982% (active)

Question: What about the growth (HOP-92 NSCLC) of the same compound?
Answer: 32.8%

Question: What about the growth (NCI-H522 lung) of the same compound?
Answer: 16%

Question: What about the growth (A549/ATCC NSCLC) of the same compound?
Answer: 23.7%

Question: And the growth (786-0 renal)?
Answer: 26.2%

Question: What about the growth (COLO 205 colon) of the same compound?
Answer: -1.76% (active)

Question: What about the growth (DU-145 prostate) of the same compound?
Answer: 1.12% (active)

Question: And the growth (K-562 leukemia)?
Answer: 10%

Question: What about the growth (MALME-3M melanoma) of the same compound?
Answer: 32.2%

Question: And the growth (MDA-MB-231 breast)?
Answer: 47.2%

Question: What about the growth (RXF 393 renal) of the same compound?
Answer: -17.4% (active)

Question: What about the growth (SF-268 CNS) of the same compound?
Answer: 47%

Question: And the growth (SF-295 CNS)?
Answer: 20.6%

Question: What about the growth (SF-539 CNS) of the same compound?
Answer: -1.85% (active)

Question: And the growth (UACC-257 melanoma)?
Answer: 57.7%

Question: And the growth (M14 melanoma)?
Answer: 6.68% (active)
